Assay outcomes from PubChem.
Hits are enriched below; roughly 2.9% of the tested compounds scored in any of these assays.
KDM5B inh: Primary screen for KDM5B Histone Demethylases FDH-coupled qHTS. Lysine-specific demethylase 5B (Homo sapiens), Q9UGL1. KDM5B demethylase, FDH-coupled NADH fluorescence (FDH is formaldehyde dehydrogenase). Potency, µM (doses to about 57.7 µM), usual class: inhibitors. hit rate 2.6% among 220,000; note: nearly all actives have a fitted effect of over 70% in size
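KDM5BΔAP (200 nM final) in 50 mM HEPES pH 7.5, 0.01% Tween-20 was preincubated 10 min at RT with compound over a concentration range. Substrate mix (H3K4me3 12.5 µM, α-KG 25 µM, Fe²⁺, ascorbate, NAD⁺, FDH) was added, and NADH fluorescence change over 30 min gave dose-response curves.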
IP6K1 inh: Primary qHTS assay for small molecule inhibitors of Inositol hexaphosphate kinase 1 (IP6K1); Inositol hexakisphosphate kinase 1 (Homo sapiens), Q92551; IP6K1 kinase, ADP-Glo luminescence, 2 h; active compounds read low; activity change, % (series mostly up to about 58 µM); hit rate 0.81% among 140,000; AID 1645851, 2021; in the data active = activity change below about -25%
Target sequence (Q92551 whole entry, looked up): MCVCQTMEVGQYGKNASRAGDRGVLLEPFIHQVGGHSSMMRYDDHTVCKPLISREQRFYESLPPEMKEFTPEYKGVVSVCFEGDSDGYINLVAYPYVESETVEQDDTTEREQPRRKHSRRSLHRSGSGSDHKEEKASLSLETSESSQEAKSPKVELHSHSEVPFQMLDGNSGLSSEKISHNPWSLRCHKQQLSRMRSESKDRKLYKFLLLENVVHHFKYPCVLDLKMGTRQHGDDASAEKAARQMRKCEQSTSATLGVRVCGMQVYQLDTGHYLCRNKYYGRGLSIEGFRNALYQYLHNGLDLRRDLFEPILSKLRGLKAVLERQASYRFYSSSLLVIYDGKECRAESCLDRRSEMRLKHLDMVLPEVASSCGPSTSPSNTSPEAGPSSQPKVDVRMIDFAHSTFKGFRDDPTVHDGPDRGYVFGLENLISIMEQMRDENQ
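ADP-Glo luminescence measures ADP made by human IP6K1 during a 2 h RT reaction with ATP/IP6 (mix at 1.3 mM/130 uM); top library doses 57.5 and 19.1 uM final.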
SNCA viab count: GF-AFC viability counterscreen for inhibitors of alpha-synuclein gene (SNCA) expression | HEK-293-SNCA-luc viability, GF-AFC fluorescence, 24 h | Potency, µM (titrated, usually from 57.1 µM), actives largely listed as cytotoxic | hit rate 0.12% among 150,000 | AID 1671193, 2021; note: nearly all actives have a fitted effect of over 30% in size
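Cytotoxicity counterscreen: after 24 h compound treatment of genome-edited SNCA-luciferase HEK-293 cells, live-cell protease substrate GF-AFC read by fluorescence after 30 min; activity scaled between DMSO (0%) and medium-only (-100%), curves Hill-fitted.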
SNCA expr inhib: Primary qHTS assay for inhibitors of alpha-synuclein gene (SNCA) expression | hit rate 0.17% among 140,000 | AID 1671194, 2021 | Potency, µM (series often up to 57.2 µM), usual class: inhibitors | HEK-293 SNCA-luciferase knock-in, luminescence, 24 h; note: nearly all actives have a fitted effect of over 45% in size
Large screens that a line does not name were inactive. Unless noted, calls come from the whole dose curve; as a rule, active = well fitted curve in the direction sought with a large enough effect; inconclusive = small, poorly fitted or top-dose-only effect, or another doubt; inactive = no such curve, though single readings can be large; an effect the other way counts as inactive or inconclusive.

COc1cc(F)ccc1-c1ccnc2nc(CCc3ccccc3)nn12	KDM5B inh 25.1µM
COc1ccccc1-c1cccc(CN2CCC(N[S+](=O)([O-])c3ccc(C)cc3)CC2)c1	none (no result: KDM5B inh)
CC(C)CNC(=O)c1ccc2c(c1)NC(C)(COCC1CC1)CO2 (centres undefined)	KDM5B inh 39.8µM
O=C(C1CCCCC1)N1CC(=O)N(C2Cc3ccccc3C2)CC(O)C1 (centres undefined)	none (no result: KDM5B inh, SNCA viab count, SNCA expr inhib)
NC(=S)N/N=C/C1=C(c2ccccc2)C2C=CC1C2 (centres undefined)	none (no result: IP6K1 inh, SNCA viab count, SNCA expr inhib)
Cc1cc(N2CCNC(c3ccccc3)C2)n2nc(C)c(C)c2n1 (centres undefined)	SNCA viab count inconclusive
O=C(NCc1nnc2ccc(-c3ccc(Cl)cc3)nn12)c1cc(F)ccc1F	KDM5B inh inconclusive
Cc1cc(CNC(=O)c2cc(-c3ccc(CO)cc3)cc3c2OCCN3C)no1	KDM5B inh 32µM
CNc1ccc(OC2CCN(C(=O)CCc3nc4ccccc4[nH]3)C2)nc1 (centres undefined)	KDM5B inh 28µM
CCc1noc(-c2ccn3c(CNC(=O)c4cccnc4)nnc3c2)n1	KDM5B inh 28µM
Fc1cc(F)cc(Cc2nc3nccc(-c4ccco4)n3n2)c1	KDM5B inh 25.1µM
O=C(NCc1cccnc1)c1nc(-c2ccc(F)cc2)c2cnccn12	KDM5B inh 28.2µM
Cc1cccc2nnc(N3CCCN(C(=O)c4ccccc4Cl)CC3)n12	KDM5B inh 22.4µM
COCC1CN(C(C)=O)CC12CCN(Cc1cccc(Br)c1)CC2 (centres undefined)	KDM5B inh inconclusive
COc1ccc2cc(CN3CCC(CO)CC3)c(-c3ccc(Cl)cc3)nc2c1	KDM5B inh inconclusive, SNCA expr inhib inconclusive
CN1c2cc(C(=O)Nc3ccc4c(c3)CCC4)ccc2C(=O)N2CCCCC21 (centres undefined)	KDM5B inh inconclusive
COCCCNc1nc2c(S(=O)(=O)c3ccc(C)c(C)c3)nnn2c2ccccc12	KDM5B inh 79µM
O=C(NCc1ccc(F)cc1)c1nc(-c2ccc(F)cc2)c2cnccn12	KDM5B inh 35µM
O=C(C1CCCN([S+](=O)([O-])c2cccs2)C1)N1CCCC(c2nc3ncccc3[nH]2)C1 (centres undefined)	none (no result: KDM5B inh)
COc1ccc(NC(=O)Cn2c(N(C)Cc3ccccc3)nc(C)cc2=O)cc1OC	SNCA expr inhib inconclusive
O=[S+]([O-])(c1cccc(C(F)(F)F)c1)N1CCC2(CCN(Cc3cccs3)c3ccccc3O2)CC1	KDM5B inh 11µM
COc1ccccc1-c1ccc(CN2CCCCC2C(=O)NCc2ccc(F)cc2F)cc1 (centres undefined)	none (no result: KDM5B inh, SNCA viab count, SNCA expr inhib)
O=C(c1nc(-c2ccc(Cl)nc2)c2ccccn12)N1CCN(c2ncccn2)CC1	KDM5B inh inconclusive
CC(C)CNC(=O)c1cc(C2CC2)nc2c1c(C1CCCN1)nn2C (centres undefined)	KDM5B inh 79.4µM
CC(=O)N1CCC2(CC1)CCN(c1ncccc1C#N)CC2CO (centres undefined)	KDM5B inh 32µM
CN1[C@@H](CCC(=O)N2CCN(c3ccccn3)CC2)CNC(=O)[C@H]2NCC[C@H]21	KDM5B inh 35µM
COc1ccc(-c2cc(C(=O)NCc3cccc(C(F)(F)F)c3)c3cnn(C)c3n2)cc1	none (no result: KDM5B inh)
O=C(Nc1cccc(F)c1)Nc1ccc2n(c1=O)C[C@H]1C[C@@H]2CN(C(=O)c2ccc(F)cc2)C1	KDM5B inh 28.2µM
COc1ccc(-c2cccc(C(=O)NCc3ccc(F)cc3)c2)nn1	none (no result: KDM5B inh, SNCA viab count, SNCA expr inhib)
O=C(NCc1ccccc1F)c1ccc2nc(-c3ccccn3)oc2c1	none (no result: KDM5B inh)
COCCNC(=O)c1c(C)noc1-c1cc(OC)c(OC)c(OC)c1	KDM5B inh 28µM
O=C(NC1CCCCCC1)C1CCN(C(=O)c2ccc(-c3cccs3)cc2)CC1	none (no result: KDM5B inh, SNCA viab count, SNCA expr inhib)
NC(N)=N/N=C/C=C/c1ccccc1	none (no result: IP6K1 inh, SNCA viab count, SNCA expr inhib)
O=C1c2cc(N3CCOCC3)nc(-c3cccc(CO)c3)c2CN1Cc1ccccc1	KDM5B inh 35µM
COc1ccc(CNC(=O)c2ccc(-c3ccc(N4CCSCC4)nc3)cc2)cc1OC	KDM5B inh inconclusive
Cc1ccc(C(CNC(=O)c2cc(=O)c3cc(Br)ccc3o2)N(C)C)o1 (centres undefined)	none (no result: IP6K1 inh, SNCA viab count, SNCA expr inhib)
O=C(c1ccccc1Cl)N1CCCN(c2ccc3nnc(-c4ccccc4)n3n2)CC1	none (no result: KDM5B inh, SNCA viab count, SNCA expr inhib)
CCOCCCNC(=O)c1c(C)noc1-c1cc(OC)c(OC)c(OC)c1	KDM5B inh 28µM
Cc1ccccc1S(=O)(=O)N1CCCC(CCC(=O)Nc2ccc(F)cc2F)C1 (centres undefined)	SNCA expr inhib inconclusive (no result: KDM5B inh)
COc1cccc(-c2ccnc3nc(-c4cccs4)nn23)c1	KDM5B inh inconclusive
Cc1cc(C(=O)NCCCOC(C)C)c2c(C3CCCN3)noc2n1 (centres undefined)	KDM5B inh 50µM
CC(C)c1noc([C@@H]2Cc3nc[nH]c3CN2Cc2ccc(F)cc2)n1	KDM5B inh 28µM
COc1ccc2[nH]c(C(=O)N3CCN4CCS(=O)(=O)N(C5CC5)C(=O)C4C3)cc2c1 (centres undefined)	KDM5B inh 25µM
Cc1cccc(NC(=O)[C@@H]2COCC(=O)N2Cc2ccc(F)cc2)c1	none (no result: KDM5B inh)
Cc1ccc(NC(=O)C2(c3ccc4c(c3)OC(F)(F)O4)CC2)nc1-c1cccc(C(=O)O)c1	SNCA viab count inconclusive, SNCA expr inhib 0.076µM (no result: KDM5B inh)
CC1=C(C(=O)OCc2ccc3c(c2)OCO3)C(c2cccc(Cl)c2Cl)CC(=O)N1 (centres undefined)	none (no result: IP6K1 inh, SNCA viab count, SNCA expr inhib)
Cn1nc(C2CCCN2)c2c(C(=O)NCc3cccs3)cc(C3CC3)nc21 (centres undefined)	KDM5B inh inconclusive
C[C@@]1(O)CCN(Cc2ccc3c4c(cccc24)C(=O)OC3)C[C@@H]1O	KDM5B inh 28µM
COc1ccc(C(=O)Nc2ncc(-c3cccc(N(C)C)c3)c3c2OCC3)cc1	KDM5B inh inconclusive
COc1cccc(-c2ccc(C(=O)N3CCC(C(=O)NCCc4ccc(F)cc4)CC3)cc2)c1	none (no result: KDM5B inh)
O=C(NCC1CCCO1)c1nnn2cc(-c3ccccc3)[nH]c(=O)c12 (centres undefined)	KDM5B inh inconclusive
CN(C)c1ccc(C(=O)NC2CCN(c3cc(-c4ccccc4)[nH]n3)C2)cc1 (centres undefined)	KDM5B inh 14µM
O=C(c1ccc(-c2ccco2)cc1)N1CCOc2ccc(CN3CCN(c4ccccn4)CC3)cc2C1	KDM5B inh 28.2µM
O=C(NCc1cccs1)c1nc(-c2ccc(F)cc2)c2ccccn12	KDM5B inh 28µM
Cc1ccc(F)c2c(C=O)c(C(C)(C)C)[nH]c12	none (no result: IP6K1 inh, SNCA viab count, SNCA expr inhib)
